Experimental data from article PMC4552634, “A New Set of Chemical Starting Points with Plasmodium falciparum Transmission-Blocking Potential for Antimalarial Drug Discovery” (PLoS ONE, 2015).
About 3,200 (25%) of roughly 13,000 compounds showed an effect of 50% or more. The list shows a part of the results.

test system: P. falciparum stage V gametocytes; design: BacTiter-Glo ATP luminescence viability of purified stage V gametocytes in 384-well plates, per cent inhibition versus DMSO; conditions: 48 h, 5 µM; inhibitor

Compared with `O=C(Nc1ccc(OC2CCN(Cc3ccccc3)CC2)c(Cl)c1)c1ccc(F)cc1` [TCMDC-133967], `CN(c1cc(NC(=O)c2ccc(F)cc2)ccn1)C1CCN(Cc2cccc(C#N)c2)CC1` [TCMDC-134975] is lower in “% Inhibition” value: 19.46% for the first, 15.95% for the second.

Compared with `FC(F)(F)c1ccc2nc(-c3ccc(-c4ccc(CN5CCN(c6ccncc6)CC5)cc4)cc3)[nH]c2c1` [TCMDC-132915], `O=C(Nc1cccc(CN2CCCN(Cc3cccnc3)CC2)c1)c1ccc(Cl)c(Cl)c1` [TCMDC-141824] is higher in “% Inhibition” value: -1.262% for the first, 12.34% for the second.

Compared with `COc1cc(F)c2ncc(Cl)c(C(O)CN3CCC(NC(=O)c4ccc5c(n4)NC(=O)CO5)CC3)c2c1` (stereo not shown) [TCMDC-135912], `CC(C)CCN1CCCN(Cc2cccc(NC(=O)c3ccc(Cl)c(Cl)c3)c2)CC1` [TCMDC-141827] is higher in “% Inhibition” value: -16.65% for the first, 68.73% for the second.

Going from `CCCc1cc(OC)c(CC2c3cccc(O)c3CCN2C)cc1OC` (stereo not shown) [TCMDC-137435] to `CCCCN1CCN(Cc2cccc(NC(=O)c3ccc(Cl)c(Cl)c3)c2)CC1` [TCMDC-134615], the “% Inhibition” value falls from 12.33% to -27.06%.

Going from `CN(C)c1ccc(C=CC(=O)NC(=O)c2ccccc2O)cc1` [TCMDC-125391] to `COc1ccc2c(c1)[nH]c1c(C=Cc3ccccc3)nccc12` [TCMDC-125877], the “% Inhibition” value falls from 21.33% to -0.575%.

Going from `CCC(Cc1cnc2nc(N)nc(N)c2n1)c1ccc(C(=O)N[C@@H](CCC(=O)O)C(=O)O)cc1` (stereo partly shown) [TCMDC-137768] to `CCC(C)Oc1ccc2nc(N)nc(N)c2c1Cl` (stereo not shown) [TCMDC-137760], the “% Inhibition” value rises from -32.96% to 3.28%.

Compared with `CCCCCCN1CCN(Cc2cccc(NC(=O)c3ccc(Cl)c(Cl)c3)c2)CC1` [TCMDC-134617], `O=C(Nc1cccc(CN2CCCN(Cc3ccsc3)CC2)c1)c1ccc(Cl)c(Cl)c1` [TCMDC-134581] is lower in “% Inhibition” value: -46.23% for the first, -57.04% for the second.

Going from `CC(C)CCN1CCCN(Cc2ccc(C(=O)Nc3ccc(F)c(F)c3)cc2)CC1` [TCMDC-136391] to `Cc1ccc(NC(=O)c2ccc(CN3CCCN(CCC(C)C)CC3)cc2)cc1F` [TCMDC-136410], the “% Inhibition” value falls from 89.43% to -21.57%.

Going from `CC(C)CCN1CCCN(Cc2ccc(C(=O)Nc3ccc(Cl)cc3)cc2)CC1` [TCMDC-136413] to `O=C(Nc1cccc(CN2CCCN(Cc3cccc(Cl)c3)CC2)c1)c1ccc(Cl)c(Cl)c1` [TCMDC-141822], the “% Inhibition” value rises from 0.3374% to 77.55%.

`O=C(NCCOc1ccccc1)[C@H](Cc1ccccc1)Nc1ccnc(NCC2CCCCC2)n1` [TCMDC-134710] was tested, and the “% Inhibition” value was 2.198%.
